# Source: PubChem
# Shown are actives, neighbours in structure and some others; about 0.41% of the full set was active somewhere.
# GLA inh pH 4.5: qHTS Assay for Inhibitors of Human alpha-Galactosidase at pH 4.5; activity change, negative = inhibition, % at 105 µM; Alpha-galactosidase A (Homo sapiens), P06280; 230,000 tested, under 10 active; AID 1467, 2008; purified enzyme, 4-MU-alpha-Gal fluorescence, pH 4.5;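 also: 0% = full activity with enzyme and -100% = basal without enzyme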
# aGlu spleen mod: qHTS Assay for Inhibitors and Activators of Human alpha-Glucosidase From Spleen Homogenate; Lysosomal alpha-glucosidase (Homo sapiens), P10253; human spleen homogenate, 4-MU-alpha-glucoside fluorescence; Potency, µM (highest dose often 79.9 µM), without a hit: at the top dose activity change, negative = inhibition, usual class: inhibitors; 0.006% of 240,000 active; AID 2112, 2009;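 also: potency is read from the fitted curve at half-maximal effect; 0% = enzyme with vehicle and -100% = no enzyme basal signal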
#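 Compounds were titrated against alpha-glucosidase in spleen homogenate at pH 5.0, with 1 mM 4-methylumbelliferyl substrate for 40 min at 37 C. Reactions were quenched with pH 10 NaOH/glycine and fluorescence measured.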
# GAA inh: qHTS Assay for Inhibitors of Human alpha-Glucosidase as a Potential Chaperone Treatment of Pompe Disease. Lysosomal alpha-glucosidase (Homo sapiens), P10253. purified human GAA, 4-MU-alpha-glucoside fluorescence. Potency, µM (titrated, usually from 76.9 µM), inactives show top-dose activity change, negative = inhibition, actives largely listed as inhibitors. 0.005% of 200,000 active. AID 1466, 2008;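 also: potency is read from the fitted curve at half-maximal effect; plate controls were uninhibited enzyme wells for no effect and no-enzyme background for full effect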
#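 AC50 values come from Hill fits of compound titrations (up to 77 uM) against 4 nM human enzyme. Substrate 4-methylumbelliferyl-alpha-D-pyranoside at 400 uM, pH 5.0 citrate buffer, 20 min room temperature; fluorescence Ex 365/Em 440 after alkaline stop.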
# aGal spleen mod: qHTS Assay for Inhibitors and Activators of Human alpha-Galactosidase From Spleen Homogenate; human spleen homogenate, 4MU-alpha-Gal fluorescence, 40 min; 0.008% of 240,000 active; Potency, µM (doses to about 80 µM), for inactives: at the highest dose activity change, negative = inhibition, actives largely listed as inhibitors;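 also: potency is read from the fitted curve at half-maximal effect; 0% = enzyme with vehicle and -100% = no enzyme basal signal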
# Target sequence (P06280 32-429 limits assumed): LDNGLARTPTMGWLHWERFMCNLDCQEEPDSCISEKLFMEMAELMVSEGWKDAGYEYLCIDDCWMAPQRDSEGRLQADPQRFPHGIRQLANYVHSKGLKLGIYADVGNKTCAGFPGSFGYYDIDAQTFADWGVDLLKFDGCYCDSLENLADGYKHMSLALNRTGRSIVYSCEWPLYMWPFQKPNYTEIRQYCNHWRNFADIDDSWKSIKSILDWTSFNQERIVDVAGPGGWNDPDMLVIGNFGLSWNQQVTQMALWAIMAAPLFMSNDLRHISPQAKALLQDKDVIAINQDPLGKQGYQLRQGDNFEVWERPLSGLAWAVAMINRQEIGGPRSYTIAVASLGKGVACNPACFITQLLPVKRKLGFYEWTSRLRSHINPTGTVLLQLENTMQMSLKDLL
#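 Fluorogenic readout (Ex 365/Em 440 nm) of 4-methylumbelliferone released from 1 mM 4-MU-alpha-galactoside by spleen homogenate, 40 min at 37C, pH 5.0. Data normalized to no-enzyme and enzyme controls; Hill-equation AC50 from compound titrations.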
# GAA glycogen: qHTS Assay for Inhibitors and Activators of Human alpha-Glucosidase Cleavage of Glycogen; 0.38% of 300,000 active; recombinant GAA, glycogen substrate, Amplex Red glucose oxidase fluorescence; Potency, µM (titrated, usually from 76.4 µM), for the others: at the top dose activity change, negative = inhibition, usual class: inhibitors;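 also: potency is read from the fitted curve at half-maximal effect; 0% = full enzyme reaction and -100% = no-enzyme basal signal; the screen sought inhibitors and activators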
#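 qHTS, 1536-well; enzyme 4 nM final; cpd up to 77 uM; substrate bovine liver glycogen 30 ug; 50 mM citrate/phosphate pH 5.0, 0.01% Tween-20; 37 C, 40 min; Amplex Red detection 45 min RT; Hill fit → AC50.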
# N370S GC: qHTS Assay for Inhibitors and Activators of N370S glucocerebrosidase as a Potential Chaperone Treatment of Gaucher Disease; Lysosomal acid glucosylceramidase (Homo sapiens), P04062; N370S GC spleen homogenate, 4MU-glucoside fluorescence; Potency, µM (titrated, usually from 59.4 µM), for the others: at the top dose activity change, negative = inhibition, hits mostly inhibitors; 0.092% of 330,000 active; AID 2101, 2009;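 also: potency is read from the fitted curve at half-maximal effect; 0% = full enzyme activity and -100% = no enzyme basal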
# * hit, by the source's call; ? = inconclusive; / = no result shown; [ ] = dose if it differs, or a comment. Calls follow the shape of the dose curve; as a rule, active = well fitted curve in the direction sought with a large enough effect; inconclusive = small, poorly fitted or top-dose-only effect, or another doubt; inactive = no such curve, though single readings can be large; an effect the other way counts as inactive or inconclusive.
SMILES,GLA inh pH 4.5,aGlu spleen mod,GAA inh,aGal spleen mod,GAA glycogen,N370S GC
CCOc1cccc(/C=N/NC(=S)Nc2ccccc2[N+](=O)[O-])c1O,-7.8,-0.1%,2.8%,-5.8%,2.5%,2.1%
Cn1c(=O)c2c(nc(N/N=C/c3ccco3)n2C)n(C)c1=O,8.2,-2.2%,?,4.4%,8.91µM*,3.2%
COc1ccc(C(=O)NNC2=CC(=O)CC(C)(C)C2)cc1,-3.4,-1.2%,-0.7%,-0.3%,?,-4.7%
COc1ccc(CNc2nc(-c3ccccc3CN(C)C)nc3ccccc23)c(OC)c1,-5.3,1.1%,/,0.7%,/,-7.2%
N#CC(C#N)=C1C=C2C=C(N3CCCCC3)CCC2CC1 (configuration not stated),-3.7,-4.4%,-0.8%,-1.8%,-6.3%,9.6%
O=C1NN(c2ccc(F)c(Cl)c2)C(=O)/C1=C\c1cccc(OC(=O)c2cccs2)c1,1.5,4.4%,-2.3%,7.5%,?,-9.0%
C/C=C/C1=CC2=CC(=O)C(C)(OC(=O)c3c(C)cc(O)cc3O)C(=O)C2=CO1 (configuration not stated),-3.7,-6.1%,/,9.3%,/,-2.8%
CCOC(=O)CSc1nnc(-c2cc(OC)c(OC)c(OC)c2)o1,0.7,8.1%,10.3%,-2.0%,-8.5%,0.0%
COc1cc(/C=N/Nc2ccccn2)cc(OC)c1O,-12.0,-9.2%,-5.9%,-7.5%,17.8µM*,19.0%
COc1ccc2c(c1)c(/C=N/Nc1nc3ccccc3[nH]1)c(C)n2C,-15.6,-7.0%,?,-5.4%,28.2µM*,?
Cc1cc(O)ccc1Nc1nc(-c2cccs2)cs1,-1.5,-1.8%,2.8%,-15.8%,31.6µM*,-10.1%
COc1ccc(OC)c(NC(=O)CCc2nc(-c3ccc(C)cc3)no2)c1,/,/,/,/,-4.1%[76.3 µM],/
COc1ccccc1NC(=O)CN(c1cc(C)cc(C)c1)S(=O)(=O)c1c(C)[nH]c(=O)[nH]c1=O,/,/,/,/,-11.5%[76.3 µM],/
CS(=O)(=O)NNC(=O)c1cc2cc3ccccc3nc2s1,-2.3,5.4%,-6.4%,5.4%,15.7µM*,7.4%
N#CC(=C(/N)Sc1ccccc1N)/C(C#N)=C(\N)Sc1ccccc1N,/,4.0%,/,12.5%,/,-1.5%
COc1cccc(C(c2c(NC(=O)c3ccccc3)sc(C)c2C)N2CCN(C)CC2)c1 (configuration not stated),1.5,3.0%,4.7%,3.9%,2.9%,15.8µM*
Cc1cc(C(=O)NNC(=S)Nc2ccccc2)nn1C,-10.5,-4.7%,12.4%,2.6%,3.55µM*,-1.5%
COc1ccc(NC(=O)Cn2c(=O)n(-c3cccc(C)c3)c(=O)c3c2c2cc(C)ccc2n3C)cc1Cl,/,/,/,/,-5.5%[76.3 µM],/
Nc1n[nH]c(N)c1N=Nc1ccc2c(c1)OCO2,-3.0,-1.9%,-7.9%,-3.4%,12.6µM*,-11.6%
C/C(=N\N1CCN(C2c3ccccc3-c3ccccc32)CC1)c1cccnc1,2.0,-21.6%,11.6%,3.1%,31.6µM*,8.1%
COc1cc(C(C)C)c2c(c1)S(=O)(=O)N(COc1cc(=O)n3cccc(OCCN4CCCCC4)c3n1)C2=O,/,0.4%,/,5.7%,/,?
Brc1ccc(-c2nc3ncccn3c2Nc2ccc3c(c2)OCCO3)o1,-1.3,-9.3%,-8.8%,-13.7%,22.4µM*,4.6%
Cc1ccc(N/C=C/C(=O)c2ccco2)c(O)c1,-0.1,5.6%,/,0.6%,8.91µM*,-2.5%
COc1ccccc1Nc1nc(N)nc(CN2CCCCC2)n1,3.0,10.4%,7.0%,13.0%,-10.4%,-1.7%
CCCCCCCCCCCCCCCCOC[C@H](COP(=O)([O-])OCC[N+](C)(C)C)OC(=O)CCCCCCCC(=O)O,/,-6.9%,/,-10.8%,/,-7.2%
COc1cccc(C(=O)CC2c3c(c(Br)c4c(c3OC)OCO4)CCN2C)c1 (configuration not stated),-7.6,-5.4%,/,-3.9%,/,-4.1%
CCCn1c(-c2ccc(F)cc2)nc2c(NCCCCN(C)C)nc(C)nc21,-3.2,5.3%,/,-2.5%,/,-9.7%
